The source of these data is PubChem BioAssay AID2174 (The Scripps Research Institute Molecular Screening Center, 2009).

The whole screen tested about 320,000 compounds, of which about 500 (0.16%) were called active. Only a selection was taken, and actives are over-represented in it overall. Values without a mark were called inactive.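 How the source made its calls: active means inhibition above the mean of all tested compounds plus 3 SD, set per campaign (cut at about 14% in these data); inactive means the rest.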

The target of the experiment is Acyl-protein thioesterase 1 (Homo sapiens) (UniProt O75608). Put plainly: LYPLA1 inhibitors, primary screen, counter-screen for PME1 inhibitor project, biochemical, fluorescence polarization, FP-Rh probe ABPP (AID 2174).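 Further: inhibitors block serine hydrolase probe labeling of LYPLA1 so polarization falls; 0% = enzyme with DMSO and 100% = wells lacking LYPLA1.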 As to conditions: recombinant LYPLA1, FP-Rh probe fluorescence polarization; at 5.9 µM; hits give high values. In general terms: Counterscreens check selectivity or assay interference.
Sequence of Acyl-protein thioesterase 1 (Homo sapiens) (O75608 whole entry, looked up): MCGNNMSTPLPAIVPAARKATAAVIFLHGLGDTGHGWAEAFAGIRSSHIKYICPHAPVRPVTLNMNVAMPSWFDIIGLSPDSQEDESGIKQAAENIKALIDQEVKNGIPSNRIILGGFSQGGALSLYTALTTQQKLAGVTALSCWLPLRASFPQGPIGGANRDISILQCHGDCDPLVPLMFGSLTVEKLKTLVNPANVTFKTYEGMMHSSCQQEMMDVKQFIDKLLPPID
As for `CC(C)CCNC(=O)CCNS(=O)(=O)c1ccc(Cl)cc1`, the inhibition (commonly the drop in the measured response relative to a control, in per cent) was -1.02%.
Turning to `CCCCn1c(N)c(N(CCC(C)C)C(=O)c2ccc(COc3ccccc3)o2)c(=O)[nH]c1=O`, the inhibition is 2.38%.
With `COC(=O)c1sc(=S)n(-c2ccc(Cl)cc2)c1C`, the inhibition is 0.52%.
With `CCN(CC(=O)Nc1c(F)cccc1F)C(=O)c1ccc(S(=O)(=O)N2CCCCC2)cc1`, the inhibition was 0.21%.
On to `Cc1ccc(S(=O)(=O)N2CCC(C(=O)N[C@@H](C)C(=O)NCc3ccco3)CC2)cc1`, for which the inhibition is 48% (active).
Consider `Cc1ccc(OCc2cc(C(=O)N(C)CCc3ccccc3)no2)cc1C`, for which the inhibition was 2.48%.
`CCn1c(SCC(=O)NC2CC2)nnc1-c1ccccn1`: the inhibition is -1.31%.
In the case of `Cc1cc(C)c(C#N)c(SCC(=O)NN2CC(=O)N(c3ccccc3F)CC2=O)n1`, the inhibition is -0.67%.
To `O=C(COc1ccc(Cl)cc1)N1CCN(S(=O)(=O)c2ccc(Cl)cc2)CC1` belongs -0.66%; to `NC(=O)C1(N2CCCCC2)CCN(C2CC(=O)N(Cc3ccc(N4CCCC4=O)cc3)C2=O)CC1` (configuration not stated), 2.22%.
To `CCCCCOc1ccc(/C=C/C(=O)NCCc2nc3ccccc3[nH]2)cc1OC` belongs -8.82%.
To `Cc1ccc(CNC(=O)CCNS(=O)(=O)c2ccc(Br)s2)cc1` belongs 0.04%; to `O=C1COc2ccc(NC(=O)N3CCN(c4ccc(F)cc4)CC3)cc2N1`, -0.21%; to `COc1ccc(C2CC(c3cccs3)Nc3nnnn32)cc1` (configuration not stated), 0.92%.
On to `O=C(CCCn1c(=O)c2sccc2n(CC(=O)NCC2CCCO2)c1=O)NCc1ccco1` (configuration not stated), for which the inhibition is 4.84%.
With `COc1ccc(CCNC(=O)CSc2nc(-c3ccc(OC)c(OC)c3)ccc2C#N)cc1`, the inhibition is -12.1%.
As for `O=C(/C=C/c1cccc(C(F)(F)F)c1)N1CCN(c2ccccn2)CC1`, the inhibition is -2.76%.
As for `Cc1sc2ncn(CC(=O)NCCCC(=O)NCc3ccc(F)cc3)c(=O)c2c1C`, the inhibition is 3.83%.
For the molecule `Cn1c(=O)c2c(nc(N/N=C/c3cccs3)n2Cc2ccc(Br)cc2)n(C)c1=O`, the inhibition is 4.08%.
To `CC1=C[C@H]2Cc3cc(C)cc(C)c3S(=O)(=O)[C@@H]2C=C1` belongs -3.78%.
To `CCOCCCNC(=O)c1cn(CC(C)C)c(=O)c2c1c1ccccc1n2C` belongs 0.47%.
`O=C(O)c1ccccc1-c1ccccc1C(=O)NCCc1ccccc1`: the inhibition is -3.92%.
Consider `CCOC(=O)/C(=N\Nc1ccccc1Cl)N(C)C1CCS(=O)(=O)C1` (configuration not stated), for which the inhibition is 6.62%.
`CC(=O)N1CCN(C(=O)c2cc(-c3ccc(Cl)s3)nc3ccccc23)CC1`: the inhibition was -4.07%.
Regarding `COc1ccc(S(=O)(=O)N(CCCN2CCCC2=O)Cc2cc3c(C)ccc(C)c3[nH]c2=O)cc1`, the inhibition is -0.26%.
To `COc1ccc(CCNC(=O)c2ccc3c(c2)NC(=O)C(N2CCOCC2)S3)cc1OC` (configuration not stated) belongs -0.92%.
In the case of `CSc1nc(-c2ccccc2)nc(C(Cl)Cl)n1`, the inhibition was 3.5%.
`CCOC(=O)C1=C(CC)Nc2ccccc2N=C1NC(=O)c1cccc(S(=O)(=O)N2CCCC2)c1`: the inhibition was -0.79%.
For the molecule `CCn1cc(-c2cc(C(=O)O)on2)c(C)n1`, the inhibition is -0.98%.
Take `O=C(CN1CCN(c2cccc(Cl)c2)CC1)Nc1ccc(S(=O)(=O)N2CCOCC2)cc1`: the inhibition is 18.1% (active).
Turning to `CCOc1ccc(-n2cnnn2)cc1S(=O)(=O)N1CCC(C)CC1C` (configuration not stated), the inhibition was 3.81%.
As to `O=C(NCCCN1CCCCC1)C1CCCN(c2ncnc3c2nc2n3CCCCC2)C1` (configuration not stated), the inhibition is 4.5%.
`C=CCSC(CC)(CC)C(N)=O`: the inhibition was 6.47%.
With `Cc1cccc(N2CCN(C(=O)CN(C)S(=O)(=O)c3ccc4c(c3)CCC(=O)N4)CC2)c1C`, the inhibition was 16.5% (active).
As for `COc1ccc(CNC(=O)C(=O)NCC2OCCN2C(=O)c2ccc(OC)cc2)cc1` (configuration not stated), the inhibition was -3.36%.
In the case of `CCCCc1nc2cc(C(=O)N3CCCCC3CCO)ccc2o1` (configuration not stated), the inhibition is -0.28%.
Turning to `O=C(NCCCc1ccccc1)c1cc(COc2c(F)cccc2F)on1`, the inhibition is -0.18%.
As for `Cc1ccc2c(c1)N(S(=O)(=O)c1cc(-c3cc(C)no3)ccc1C)CCO2`, the inhibition was -4.6%.
`CCCCN(C(=O)/C=C/c1ccco1)c1c(N)n(CC(C)C)c(=O)[nH]c1=O`: the inhibition was -1.43%.
As to `COc1ccccc1N1CCN(C(=O)c2ccc(Cl)c(S(=O)(=O)N3CCCC3)c2)CC1`, the inhibition is 1.54%.
To `Cc1ccc(NC(=O)NNC(=O)c2sccc2-n2cccc2)cc1` belongs -1.32%.
Regarding `CN(C)c1ccc(N/C=C/C(=O)C(F)(F)F)cc1`, the inhibition was -5.36%.
Regarding `Cc1[nH]c2ccc(C(=O)N3CCN(C)CC3)cc2c1C`, the inhibition was 2.14%.
To `C=CCNC(=O)c1cc(-c2ccccc2O)on1` belongs -0.65%; to `COc1cccc(OC)c1C(=O)NC(=S)Nc1ccc(N2CCOCC2)c(Cl)c1`, -4.94%; to `CCOC(=O)c1cc2cc(-c3c(C(=O)OCC)oc4cc(O)cc(O)c4c3=O)ccc2o1`, 9.58%.
`O=C(CN1C(=O)CCC1=O)Nc1ccc(S(=O)(=O)N2CCOCC2)cc1`: the inhibition was -5.25%.
As to `CCCc1ccc(OCC(O)CN2CCN(C(=O)OCC)CC2)cc1` (configuration not stated), the inhibition is 2.73%.
As to `Cc1ccc(S(=O)(=O)N2CCC(C(=O)N[C@@H](C)C(=O)NCc3ccccc3)CC2)cc1`, the inhibition was -4.86%.
`COc1ccc(/C=C(\NC(=O)c2ccccc2)C(=O)NCCN2CCOCC2)cc1OC`: the inhibition is -3.08%.
Take `Cc1c(Nc2nc3ccccc3nc2NS(=O)(=O)c2cccs2)c(=O)n(-c2ccccc2)n1C`: the inhibition is -0.16%.
In the case of `CC(C)(C)c1ccc(CCC2OCC(CN3CCOCC3)O2)cc1` (configuration not stated), the inhibition is -1.79%.
Regarding `COc1ccccc1C(=O)NC(CCSC)C(=O)N1CCN(C/C=C/c2ccccc2)CC1` (configuration not stated), the inhibition is 18.2% (active).
`COC(=O)c1ccc(CSc2ccc(S(=O)(=O)N3CCCCC3)cn2)cc1`: the inhibition was -1.32%.
In the case of `CCN1CCN(CCNC(=O)c2ccc3c(c2)NC(=O)/C(=C\c2ccc(OC)c(OC)c2)S3)CC1`, the inhibition was 24.7% (active).
To `Cc1cc(C)c2c(n1)sc1c(=O)n(-c3ccccc3)c(=O)[nH]c12` belongs -3.16%; to `COc1ccc(/C=C/c2noc(-c3ccccc3OC(C)=O)n2)cc1`, -1.21%.
